Experimental findings from PubChem BioAssay (Tox21) are described below.

Assay [1] can be described thus: qHTS assay for small molecules that induce genotoxicity in human embryonic kidney cells expressing luciferase-tagged ATAD5 (AID 651632). Also: nearly all actives have a fitted effect of over 15% in size. In short, it runs like this:
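Luminescent reporter readout, HEK293T ATAD5-luc line: 16 hr drug exposure (37C, 5% CO2) followed by Amplite, 30 min RT.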

Assay [2] in a line: qHTS assay for small molecule agonists of the p53 signaling pathway - cell viability (AID 651633; calls by dose curve;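 also: p53RE-bla HCT reporter cells with a stable beta-lactamase p53 reporter; series mostly up to about 83 µM; nearly all actives have a fitted effect of over 30% in size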). In short, it runs like this:
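p53RE-bla cells were treated with compound for 16 hours at 37 C. Cytotoxicity was then measured as CellTiter-Glo luminescence after 30 min at room temperature.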

Assay [3] in a line: qHTS assay for small molecules that induce genotoxicity in human embryonic kidney cells expressing luciferase-tagged ATAD5 - cell viability (AID 651634; calls by dose curve; also: nearly all actives have a fitted effect of over 25% in size). In short, it runs like this:
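Viability read: CellTiter-Fluor fluorescence, 30 min at 37C. Cells: HEK293T, luciferase-tagged ATAD5. Exposure: 15.5 hr, 37C, 5% CO2, compound or DMSO vehicle.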
On the technique in general: Quantitative high-throughput screening tests each substance at several concentrations.

Assay [4] in a line: qHTS assay for small molecule disruptors of the mitochondrial membrane potential - cell viability (AID 720634; calls by dose curve;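 also: human HepG2 liver cancer cells; series mostly up to about 83 µM; nearly all actives have a fitted effect of over 20% in size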). In short, it runs like this:
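HepG2, 1 hr compound, 37 C. ATP luminescence via CellTiter-Glo, 30 min RT, same well as m-MPI.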

A short description of assay [5]: qHTS assay for small molecule disruptors of the mitochondrial membrane potential (AID 720635). Also: potency is read from the fitted curve at half-maximal effect. An outline of the steps:
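HepG2 cells exposed to compound 1 hr at 37C, then Mito-MPS dye 30 min. Ratio read of aggregate (540/590 nm) versus monomer (490/535 nm) fluorescence.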

Assay [6] is described as follows: qHTS assay to test for compound auto fluorescence at 535 nm (green) in HepG2 cells (AID 720675).
Assay [7] in a line: qHTS assay to test for compound auto fluorescence at 460 nm (blue) in HEK293 cells (AID 720678). In short, it runs like this: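 Blue-channel (Ex/Em 405/460 nm) intensity measured in HEK293 cultures after overnight compound exposure at 37C; signal expressed relative to triamterene. Cells plated 2,000 per well in 10% dialyzed FBS medium and allowed 4-5 hr to attach.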
Assay [8] can be described thus: qHTS assay to test for compound auto fluorescence at 590 nm (red) in HEK293 cells (AID 720679). In short, it runs like this: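 Red-channel autofluorescence (Ex/Em 540/590 nm; Rose Bengal sodium reference) was measured after overnight 37C, 5% CO2 exposure of attached HEK293 cells, 2,000 per well in medium with 10% dialyzed FBS.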
The nature of assay [9]: qHTS assay to test for compound auto fluorescence at 590 nm (red) in HepG2 cells (AID 720674). In short, it runs like this:
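HepG2 cells, 2,000 per well in MEM with 10% FBS, attached overnight at 37 C, then got 23 nL compound or DMSO. After 1 hr at 37 C, 5% CO2, red fluorescence was read at 540/590 nm against Rose Bengal sodium as reference.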

Unmarked numbers belong to inactive results. Inconclusive results are not listed. Active and inactive are the calls of the source. Unless noted, calls follow the shape of the dose curve; as a rule, active = well fitted curve in the direction sought with a large enough effect in the repeat runs; inconclusive = weak or mixed curves; inactive = no such curve, though single readings can be large; an effect the other way counts as inactive or inconclusive.
% is scaled to controls: 0 for no effect and ±100 for the full control effect.

For `C/C(=C\C(C)CC(C)CC(C)C)C1CC(=O)OC1=O` (stereo not given), the Potency entry in assay [1], in assay [2], in assay [3], in assay [4], in assay [5] and in assay [7] was “inactive” each time. Besides, the result in assay [6] and in assay [8] was inactive.
Consider `C=CC(=O)NC(C)(C)C`, for which the Potency entry in [1], in [2], in [3], in [4] and in assay [7] was “inactive” in each case. Besides, the result in [9], in assay [6] and in assay [8] was inactive.
Consider `O=C(O)c1cccnc1Nc1cccc(C(F)(F)F)c1`, for which the Potency result in assay [1], in assay [2], in [3], in assay [4] and in assay [7] was “inactive” in each case. Besides, the Potency in assay [5] is 11.9 µM (active). The outcome in assay [9], in assay [6] and in assay [8] was inactive.
Consider `NC(=O)c1cc[n+](CC2=C(C(=O)[O-])N3C(=O)[C@@H](NC(=O)Cc4cccs4)[C@H]3SC2)cc1`, for which the Potency entry in [1], in [2], in assay [3], in [4] and in [5] was “inactive” throughout. Besides, the fluorescence, relative to Rose Bengal in assay [9] is -0.33% [at 18.6 µM]. For the same compound, in [6], the fluorescence, % of fluorescein control is -0.0242% [at 18.6 µM]. Also, in assay [7], the fluorescence, % of triamterene is 0.803% [at 18.6 µM]. Moreover, in assay [8], the fluorescence, % of fluorescent control is 0.0624% [at 18.6 µM].
Consider `O=C(Nc1ccccc1)c1cc([N+](=O)[O-])ccc1Cl`, for which the Potency result in [1], in assay [2], in [3], in assay [4] and in assay [7] was “inactive” in each case. The compound was called inactive in [9], in [6] and in [8].
Consider `CCCCC(CC)COCCC#N` (stereo not given), for which the Potency entry in assay [1], in assay [2], in [3], in assay [4], in assay [5] and in assay [7] was “inactive” each time. Further, the call in [6] and in assay [8] was inactive.
Take `O=[N+]([O-])c1ccc(Cl)cc1Cl`: the Potency result in [1], in [2], in assay [3], in assay [4], in assay [5] and in assay [7] was “inactive” throughout. In addition, the compound was called inactive in [9], in [6] and in assay [8].
For `CCOCCn1c(N2CCCN(C)CC2)nc2ccccc21`, the Potency entry in assay [1], in assay [2], in assay [3], in assay [4], in [5] and in [7] was “inactive” each time. Also, the call in assay [9], in [6] and in assay [8] was inactive.
`CCC(=O)O[C@@H]1C[C@H]2CC[C@]1(C)C2(C)C`: the Potency entry in assay [1], in assay [2], in assay [3], in [4], in assay [5] and in assay [7] was “inactive” each time. The result in assay [9], in [6] and in [8] was inactive.
As for `O=c1[nH][nH]c2ccccc12`, the Potency result in assay [1], in assay [2], in assay [3], in assay [4], in assay [5] and in assay [7] was “inactive” in each case. In addition, the compound was classed as inactive in [9], in [6] and in assay [8].
Take `CCCCCCC/C=C/C=O`: the Potency entry in [1], in assay [2], in [3], in assay [4] and in [7] was “inactive” each time. The compound was classed as inactive in assay [9], in assay [6] and in assay [8].
For the compound `CCOc1ccccc1O`, the Potency entry in assay [1], in [2], in [3], in assay [4], in [5] and in assay [7] was “inactive” each time. In addition, the call in [9], in assay [6] and in [8] was inactive.
Regarding `CCCC(=O)OCCC(C)C`, the Potency result in [1], in assay [2], in assay [3], in assay [4], in assay [5] and in assay [7] was “inactive” in each case. Moreover, the call in [9], in assay [6] and in assay [8] was inactive.
Take `O=c1c2ccccc2oc2ccccc12`: the Potency entry in assay [1], in assay [2], in assay [3], in assay [4], in assay [5] and in assay [7] was “inactive” throughout. The result in assay [9], in assay [6] and in assay [8] was inactive.
Turning to `CC(C)CCCCCCCOC(=O)c1ccc(C(=O)OCCCCCCCC(C)C)c(C(=O)OCCCCCCCC(C)C)c1`, the Potency result in [1], in assay [2], in assay [3], in assay [4], in assay [5] and in [7] was “inactive” in each case. The compound was classed as inactive in [6] and in assay [8].
With `NC(=O)c1ccccc1`, the Potency entry in assay [1], in assay [2], in [3], in assay [4], in [5] and in assay [7] was “inactive” throughout. The result in assay [9], in [6] and in assay [8] was inactive.
With `CCCCCCCCCCCCCCCCN`, the Potency result in assay [1], in assay [2], in assay [3], in assay [4], in assay [5] and in [7] was “inactive” in each case. The call in assay [9], in assay [6] and in assay [8] was inactive.
With `CCCCCCCCNC`, the Potency entry in [1], in [2], in assay [3], in [4], in assay [5] and in assay [7] was “inactive” each time. In addition, the outcome in [9], in assay [6] and in assay [8] was inactive.
For the compound `CC(COc1ccccc1)NC(C)C(O)c1ccc(O)cc1` (stereo not given), the Potency entry in [1], in assay [2], in assay [3], in [4] and in assay [5] was “inactive” in each case. Further, the fluorescence, relative to Rose Bengal in assay [9] was -0.283% [at 18.6 µM]. Further, in [6], the fluorescence, % of fluorescein control was -0.086% [at 18.6 µM]. In assay [7], the fluorescence, % of triamterene is -0.0294% [at 18.6 µM]. Besides, the fluorescence, % of fluorescent control in [8] is -0.22% [at 18.6 µM].
For the compound `CCC(CC)C(=O)O`, the Potency entry in assay [1], in assay [2], in assay [3], in [4], in assay [5] and in assay [7] was “inactive” each time. In addition, the result in [9], in [6] and in assay [8] was inactive.
Consider `Cc1c(N=C=O)cccc1N=C=O`, for which the Potency result in assay [1], in [2], in assay [3], in [4], in assay [5] and in assay [7] was “inactive” each time. Also, the compound was called inactive in assay [9], in assay [6] and in [8].
On to `COC(=O)c1cc(Cl)ccc1[N+](=O)[O-]`, for which the Potency entry in assay [1], in assay [2], in assay [3], in [4], in [5] and in [7] was “inactive” each time. Also, the compound was classed as inactive in [9], in assay [6] and in assay [8].
Turning to `CC(Cc1ccccc1)(NC(=O)CN)c1ccccc1` (stereo not given), the Potency result in [1], in [2], in [3], in [4] and in [7] was “inactive” each time. Further, the compound was called inactive in assay [9], in assay [6] and in assay [8].
